Measured values taken from PubChem BioAssay (EPA / NIEHS).
Activity calls are given as the source filed them. The calls were made as follows: active = hit-call score of the fitted dose curve at least 0.9, where 1 is the maximum; inactive = score below 0.9.

Read-out: Urokinase-type plasminogen activator receptor (uPAR), PLAUR (gene 5329)
Assay: BSK_4H_uPAR: BioMAP Diversity Plus: 4H Assay for Urokinase-type plasminogen activator receptor (uPAR) Biomarker Activity (AID 2283030)
Conditions: primary human endothelial cells (HUVEC); actives raise or lower the signal
Description: BSK_4H is a cell-based, multiplexed-readout assay that uses umbilical vein endothelium, a human vascular primary cell, with measurements taken at 24 hours after chemical dosing in a 96-well plate.BSK_4HAR is an assay component measured in the BSK_4H assay. It measures uPAR antibody related to regulation of gene expression using ELISA technology.Data from the assay component BSK_4HAR was analyzed into 1 assay endpoint. This assay endpoint, BSK_4HAR, was analyzed with bidirectional fitting relative to DMSO as the negative control and baseline of activity. Using a type of binding reporter, gain or loss-of-signal activity can be used to understand changes in the signaling as they relate to the gene PLAUR. Furthermore, this assay endpoint can be referred to as a primary readout, because this assay has produced multiple assay endpoints where this one serves a signaling function. To generalize the intended target to other relatable targets, this assay endpoint is annotated to the cytokine intended target family, where the subfamily is plasmogen activator.
The levels of cell surface (or secreted, indicated by the prefix "s") biomarker endpoints were measured by ELISA. Overt cytotoxicity to cells in confluent adherent cultures (all systems other than the BT system) was assessed by measuring total protein levels using sulforhodamine B (SRB) staining in parallel cultures at the time of biomarker measurements, indicated as SRB endpoints. For proliferation assays for adherent cell types, individual cell types are cultured at sub-confluence and relative cell numbers quantified by SRB staining at time points optimized for each system (48 h: 3C and CASM3C systems; 72 h: BT and HDF3CGF systems; 96 h: SAg system). SRB was performed by staining cells with 0.1% SRB after fixation with 10% TCA and reading wells at 560 nm.Viability and proliferation of PBMC (T cells) was quantified by Alamar Blue reduction for the SAg and BT systems. For PBMC viability (referred to as PBMC Cytotoxicity within the assay endpoint names), cells were plated (75,000/well in a 96-well plate) and then chemical samples added for 1 h before addition of activators, SEB and TSST-1 (20 ng/mL final concentration each). Cells were incubated for 90 h. Then, Alamar Blue (20 uL/well) (Invitrogen, Cat DAL1100) was added for 6 h, and the plates were read with a fluorescence microplate reader at 546/580 nm (excitation/emission). For PBMC proliferation, cells were plated and activated as above but incubated for only 16 h prior to addition of Alamar Blue. Plates were read after 6 h.

SMILES	outcome	AC50
C=CCCCCCCCCC(=O)O	inactive	–
CCOCCO	inactive	–
CNS(=O)(=O)c1cc(C(=O)N2CCC(CCN3C4CCC3CC(n3c(C)nc5ccccc53)C4)(c3cccc(F)c3)CC2)c(Cl)cc1F (stereo not given)	–	0.148 µM (active)
CC[C@H]1OC(=O)[C@H](C)[C@@H](O[C@H]2C[C@@](C)(OC)[C@@H](O)[C@H](C)O2)[C@H](C)[C@@H](O[C@@H]2O[C@H](C)C[C@H](N(C)C)[C@H]2O)[C@](C)(O)C[C@@H](C)C(=O)[C@H](C)[C@@H](O)[C@]1(C)O	inactive	–
C1N2CN3CN1CN(C2)C3	inactive	–
CC(O)CN(CCN(CC(C)O)CC(C)O)CC(C)O (stereo not given)	inactive	–
CCCC(=O)OCC	inactive	–
COCCOCCOCCOC	inactive	–
CCn1nc(Cc2ccccc2)cc1C1CCN(C[C@H]2C[C@H](N(C)[C@@H](C(=O)O)C(C)C)C[C@@H]2c2cccc(F)c2)CC1	inactive	–
Cc1ccc(S(=O)(=O)O)cc1C	inactive	–
CCC(C)(C)C(=O)O[C@H]1C[C@@H](C)C=C2C=C[C@H](C)[C@H](CC[C@@H]3C[C@@H](O)CC(=O)O3)[C@H]21	–	20 µM (active)
CC(C)CCCCCCCOC(=O)CCCCC(=O)OCCCCCCCC(C)C	inactive	–
CC(C)c1cccc(C(C)C)c1N1C(=O)c2ccc(O)cc2C1=O	–	14.6 µM (active)
Fc1ccccc1[C@@H](F)COC1CCC(Nc2ncnc3[nH]ncc23)CC1 (stereo not given in full)	–	28.2 µM (active)
Cc1ccc(N)cc1O	inactive	–
COC(=O)c1ccccc1O	inactive	–
O=C1CCC(N2C(=O)c3ccccc3C2=O)C(=O)N1 (stereo not given)	inactive	–
CCCCC(CC)COC(=O)CCCCCCCCC(=O)OCC(CC)CCCC (stereo not given)	inactive	–
CCOC(=O)COc1ccc2c(c1)CC(NCC(O)c1cccc(Cl)c1)CC2 (stereo not given)	–	28.7 µM (active)
Nc1nc2ncc(CNc3ccc(C(=O)N[C@@H](CCC(=O)O)C(=O)O)cc3)nc2c(=O)[nH]1	inactive	–

SMILES	outcome	AC50
COCCOc1cc2cc(C(=O)NC3CCN(C(C)C)CC3)n(CC(=O)Nc3ccc(Cl)cn3)c2cn1	inactive	–
O=P(OC(CCl)CCl)(OC(CCl)CCl)OC(CCl)CCl	inactive	–
CC(C)CC(C)(O)C#CC(C)(O)CC(C)C (stereo not given)	inactive	–
O=C(O)CCN(C1(C(=O)NO)CCCC1)S(=O)(=O)c1ccc(Oc2ccc(F)cc2)cc1	inactive	–
CCOc1cccc(-n2cc(C(=O)N3CCN(c4cc(C(=O)O)c5ccccc5c4)CC3)nc2-c2ccc(C)cc2)c1	–	12.7 µM (active)
CCOCCOCCOCCO	inactive	–
CN(C)c1ccc(Cc2ccc(N(C)C)cc2)cc1	inactive	–
CC(C)=CCCC(C)CCO (stereo not given)	inactive	–
CCCCCCCCCCCCc1ccccc1	inactive	–
CC(=O)c1ccc2c(c1)[C@H](NC(=O)c1ccc(F)cc1)[C@@H](O)C(C)(C)O2	inactive	–
CC(C)CCCCCCOC(=O)c1ccc(C(=O)OCCCCCCC(C)C)c(C(=O)OCCCCCCC(C)C)c1	inactive	–
CC(=O)OCCC(C)C	inactive	–
C[C@](N)(Cc1ccc(O)c(O)c1)C(=O)O	inactive	–
CC(C)CCO	inactive	–
CCNc1ccccc1	inactive	–
Cn1c(=O)cc(Oc2ccc(F)cc2F)c2cnc(NCC(C)(C)O)nc21	inactive	–
CC1=CC(=O)CC(C)(C)C1	inactive	–
CC(C)=CCC/C(C)=C\CO	inactive	–
O=c1[nH]c2ccc(S(=O)CCN3CCC(Cc4ccc(F)cc4)CC3)cc2o1 (stereo not given)	–	12.8 µM (active)
O=C1OC(=O)C2C3C=CC(C3)C12 (stereo not given)	inactive	–
